About 79,000 compounds went through this panel and 15% of them were active in at least one assay; those are over-represented in the sample as a whole. A number with no mark means an inactive call. Calls of active or inactive are those of the source. No stated cut-off is given here; in the data, active means growth inhibition above about 70%; inactive means the rest.

A short description of assay [1]: NCI Yeast Anticancer Drug Screen. Data for the rad50 strain (AID 155).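 Further: 0% = growth of vehicle-only cultures of the same strain.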 The note with it: S. cerevisiae rad50 strain growth inhibition; at 50.0 µM; hits give high values. In a few lines:
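Cells are treated with compound, grown, and their growth is then scored against vehicle-only cultures of the same repair-deficient yeast strain.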

Assay [2] can be described thus: NCI Yeast Anticancer Drug Screen. Data for the mec2-1 strain (AID 157). Conditions: S. cerevisiae mec2-1 strain, at 50.0 µM, hits give high values. In a few lines: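 Using mec2-1 yeast: add compound, measure growth, express inhibition versus vehicle-treated cultures.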
Assay [3] in a line: NCI Yeast Anticancer Drug Screen. Data for the sgs1 mgt1 strain (AID 161).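 Further: 0% = growth of cultures given vehicle only.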 The note with it: S. cerevisiae sgs1 mgt1 strain, at 50.0 µM, hits give high values. In outline:
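This yeast growth screen uses a strain with defined DNA-repair lesions; compound-treated growth is compared with vehicle-treated growth.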

Assay [4] in a line: NCI Yeast Anticancer Drug Screen. Data for the cln2 rad14 strain (AID 165).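 Further: 0% = growth equal to vehicle treated cultures.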 The note with it: S. cerevisiae cln2 rad14 strain, at 50.0 µM, hits give high values. In a few lines: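 Yeast strain cln2 rad14, bearing defects in cell cycle control and DNA repair, serves as the test system; values reflect growth inhibition compared with vehicle.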
Assay [5] in a line: NCI Yeast Anticancer Drug Screen. Data for the bub3 strain (AID 167). Conditions: S. cerevisiae bub3 mutant strain, at 50.0 µM, hits give high values. In a few lines:
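Part of a panel of yeast mutants defective in DNA damage repair or cell cycle regulation. Each strain is grown with compound, and inhibition is calculated relative to solvent-treated cultures.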

Assay [6] is described as follows: NCI Yeast Anticancer Drug Screen. Data for the mlh1 rad18 strain (AID 175). Conditions: S. cerevisiae mlh1 rad18 strain growth inhibition; at 50.0 µM; hits give high values. In outline:
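Steps: expose repair-defective yeast to compound; measure growth; express inhibition against vehicle-treated controls.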

Turning to `CCC(OC(=O)C1C(C=C(C)C)C1(C)C)c1cc2c(cc1Cl)OCO2` (stereo unspecified), the growth inhibition in assay [1] was -8.05%; in assay [2], -19.1%; in assay [3] it was -7.3%; in assay [4], -13.3%; in assay [5], -10.7%; in assay [6], -20.8%.
As for `N#CS.N=C=S.O=N[O-].[Co+3].[NH-]CC[NH-].[NH-]CC[NH-]`, the growth inhibition in assay [1] was -6.55%; in assay [2], 6.3%; in assay [3], 8.25%; in assay [4], -34%; in assay [5], 50.7%; in assay [6] it was 12.7%.
Consider `CC(=O)[O-].CC(=O)[O-].[Mn+2].c1ccc(/C(=N\Nc2ccccn2)c2ccccn2)cc1`, for which the growth inhibition is 87.8% (active) in assay [1]; 91.5% (active) in assay [2]; 90.5% (active) in assay [3]; 84.2% (active) in assay [4]; 89.2% (active) in assay [5]; 89.4% (active) in assay [6].
`C1=CC2CCC1C2`: the growth inhibition in assay [1] was 15.5%; in assay [2] it was 3.75%; in assay [3], -7.1%; in assay [4], -52%; in assay [5], -5.65%; in assay [6], 7.85%.
As to `O=C1C2CC(CN3CCCCC23)C2CCCCN12` (stereo unspecified), the growth inhibition in assay [1] was -4.55%; in assay [2] it was -24.1%; in assay [3], 18.9%; in assay [4], 8.35%; in assay [5] it was -4.15%; in assay [6], -24.2%.
Take `O=NN1CCCCCC1C(=O)O` (stereo unspecified): the growth inhibition is -22.1% in assay [1]; 1% in assay [2]; -20.9% in assay [3]; -24.7% in assay [4]; 2.7% in assay [5]; -0.25% in assay [6].
Regarding `CC1(c2ccccc2)CC12C(=O)NC(=O)NC2=O` (stereo unspecified), the growth inhibition in assay [1] was -69.1%; in assay [2] it was -22.6%; in assay [3], -18.9%; in assay [4], -8.75%; in assay [5], -27.7%; in assay [6], -20.9%.
As for `CC1OC(O[C@@H]2C=C3CC[C@@H]4[C@H](CC[C@]5(C)[C@@H](c6ccc(=O)oc6)CC[C@]45O)[C@@]3(C)CC2)C(O)C(OC2OC(CO)C(O)C(O)C2O)C1O` (stereo partly specified), the growth inhibition in assay [1] is 25.7%; in assay [2] it was 5.65%; in assay [3], -1.6%; in assay [4] it was 10.8%; in assay [5] it was 14.1%; in assay [6] it was 8.6%.
As for `O=Cc1ccccc1O.[Nd]`, the growth inhibition was -0.65% in assay [1]; -33.6% in assay [2]; 17.2% in assay [3]; 6.65% in assay [4]; 3.9% in assay [5]; 6.6% in assay [6].
Take `O=Cc1ccccc1O.O=Cc1ccccc1O.[Cu]`: the growth inhibition in assay [1] is 86.2% (active); in assay [2], 72.8% (active); in assay [3] it was 88.9% (active); in assay [4], 55.4%; in assay [5], 70.2% (active); in assay [6], 92.6% (active).
Consider `OCCCNCc1cccnc1`, for which the growth inhibition in assay [1] was 9.55%; in assay [2] it was -3.05%; in assay [3], -0.75%; in assay [4] it was 29.2%; in assay [5] it was -3.8%; in assay [6] it was 25.9%.
In the case of `CCOC(=N)CC(O)C(Cl)(Cl)Cl` (stereo unspecified), the growth inhibition in assay [1] was -2.05%; in assay [2], 1.7%; in assay [3], -10.1%; in assay [4] it was -47.2%; in assay [5], 22%; in assay [6] it was -6.25%.
As to `c1ccc2c(c1)ccc1sc3c([n+]12)CCC3`, the growth inhibition in assay [1] was -0.9%; in assay [2], -5.65%; in assay [3], -18.2%; in assay [4] it was -14.5%; in assay [5], 2.4%; in assay [6] it was -5.3%.
Regarding `O=C1CC(=O)NC(=S)N1`, the growth inhibition is 2.15% in assay [1]; 21.1% in assay [2]; -13.5% in assay [3]; -21.4% in assay [4]; 4.85% in assay [5]; -5.75% in assay [6].
As to `O=C(COc1cccc(Cl)c1Cl)Nc1ccc[n+](Cc2ccc(S(=O)(=O)F)cc2)c1`, the growth inhibition in assay [1] is 20.4%; in assay [2], 0.15%; in assay [3], -5.45%; in assay [4], 31.2%; in assay [5], 7.4%; in assay [6], 28.6%.
On to `Cc1cc2oc(=O)c3c(c2c(O)c1CN1CCOCC1)CCCC3`, for which the growth inhibition is 34.1% in assay [1]; 14.4% in assay [2]; 16.5% in assay [3]; 15.6% in assay [4]; 18.1% in assay [5]; 15.8% in assay [6].
Take `[N-]=[N+]=C1C(=O)NN=C1c1ccccc1`: the growth inhibition was -9.6% in assay [1]; -21.9% in assay [2]; -25.4% in assay [3]; 0.5% in assay [4]; -17.2% in assay [5]; 12.8% in assay [6].
As to `O=CC1(c2ccccc2)CCNCC1`, the growth inhibition in assay [1] was -0.95%; in assay [2], 3.85%; in assay [3] it was 15.5%; in assay [4], 6.35%; in assay [5], 0.85%; in assay [6], 8.85%.
For `C=C1CCN2CC[C@@H](OC(=O)/C(C)=C\C)[C@@H]12`, the growth inhibition in assay [1] is 1.65%; in assay [2], 1.3%; in assay [3], 7.1%; in assay [4], -1.9%; in assay [5], 12.9%; in assay [6] it was -22.1%.
Regarding `Oc1ccc(C(c2cc3c(cc2O)OCO3)N2CCNCC2)cc1` (stereo unspecified), the growth inhibition in assay [1] was 21.8%; in assay [2], 25.7%; in assay [3] it was 25.9%; in assay [4], -22.2%; in assay [5], 18.5%; in assay [6], 31.7%.
Regarding `Oc1cc(N2CC2)c(O)cc1N1CC1`, the growth inhibition is 12.8% in assay [1]; 13.9% in assay [2]; 11.2% in assay [3]; -42.6% in assay [4]; -1.75% in assay [5]; 11.4% in assay [6].

The values above are taken from PubChem BioAssay (NCI).
